Data reported in paper PMC7862700, “An all-to-all approach to the identification of sequence-specific readers for epigenetic DNA modifications on cytosine”.

Legend:
Experiment in all cases: DAPPL (digital affinity profiling via proximity ligation, sequencing); 10 mM Tris-HCl pH 7.5, 50 mM NaCl, 1 mM DTT, 4% glycerol, room temperature, 30 min; GST-TFs on glutathione beads, 16-mer random dsDNA library, 0.1% formaldehyde crosslink after washing; high values mean tight binding
Conditions in all cases: protein: recombinant; tags: N-terminal GST; dsDNA, one strand shown
FLI1 = target: T1, FLI1 (Homo sapiens, UniProt Q01543 1-452)
T1 sequence: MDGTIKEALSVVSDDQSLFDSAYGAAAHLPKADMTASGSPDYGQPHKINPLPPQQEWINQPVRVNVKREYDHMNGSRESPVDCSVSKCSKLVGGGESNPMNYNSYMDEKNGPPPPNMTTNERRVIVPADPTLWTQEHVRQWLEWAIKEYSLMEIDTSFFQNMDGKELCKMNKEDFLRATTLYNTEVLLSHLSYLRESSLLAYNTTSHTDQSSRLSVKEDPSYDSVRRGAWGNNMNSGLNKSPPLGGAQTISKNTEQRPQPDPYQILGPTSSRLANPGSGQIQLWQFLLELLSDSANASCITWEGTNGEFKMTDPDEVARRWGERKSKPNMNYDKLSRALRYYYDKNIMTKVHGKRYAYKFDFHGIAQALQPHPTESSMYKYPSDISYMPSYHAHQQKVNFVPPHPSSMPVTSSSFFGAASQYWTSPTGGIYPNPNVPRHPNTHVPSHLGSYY
Outline: (§1)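 Beads coated with glutathione captured GST-fused human transcription factors that had been expressed in yeast, and the factors were then given DNA barcodes and pooled with a tag-only sample. The pools were incubated with 200 nmole of a random double-stranded 16-mer DNA library in Tris/NaCl/DTT/glycerol buffer for 30 min at room temperature, washed, crosslinked with 0.1% formaldehyde and proximity-ligated with BsaI/T4 ligase at 37 °C for 1 h. PCR amplification and Illumina NextSeq500 sequencing came last. Binding signal is each hexamer's read frequency for a factor divided by its frequency for the tag-only sample.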

ELK1 = target: T2, ELK1 (Homo sapiens, UniProt P19419 1-428)
T2 sequence: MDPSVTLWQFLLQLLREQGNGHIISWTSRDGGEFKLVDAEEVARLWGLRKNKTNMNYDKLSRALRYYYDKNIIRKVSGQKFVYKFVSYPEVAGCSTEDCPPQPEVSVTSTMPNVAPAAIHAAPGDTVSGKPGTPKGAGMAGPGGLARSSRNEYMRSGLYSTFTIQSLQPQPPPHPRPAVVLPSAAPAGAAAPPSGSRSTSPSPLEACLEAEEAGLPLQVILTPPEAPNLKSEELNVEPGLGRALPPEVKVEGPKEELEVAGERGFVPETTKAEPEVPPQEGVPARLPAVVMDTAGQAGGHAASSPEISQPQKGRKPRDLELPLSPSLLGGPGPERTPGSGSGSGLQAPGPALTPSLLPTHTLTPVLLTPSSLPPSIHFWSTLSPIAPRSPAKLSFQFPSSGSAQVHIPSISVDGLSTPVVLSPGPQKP
Outline: as §1

GABPA = target: T3, GABPA (Homo sapiens, UniProt Q06546 1-454)
T3 sequence: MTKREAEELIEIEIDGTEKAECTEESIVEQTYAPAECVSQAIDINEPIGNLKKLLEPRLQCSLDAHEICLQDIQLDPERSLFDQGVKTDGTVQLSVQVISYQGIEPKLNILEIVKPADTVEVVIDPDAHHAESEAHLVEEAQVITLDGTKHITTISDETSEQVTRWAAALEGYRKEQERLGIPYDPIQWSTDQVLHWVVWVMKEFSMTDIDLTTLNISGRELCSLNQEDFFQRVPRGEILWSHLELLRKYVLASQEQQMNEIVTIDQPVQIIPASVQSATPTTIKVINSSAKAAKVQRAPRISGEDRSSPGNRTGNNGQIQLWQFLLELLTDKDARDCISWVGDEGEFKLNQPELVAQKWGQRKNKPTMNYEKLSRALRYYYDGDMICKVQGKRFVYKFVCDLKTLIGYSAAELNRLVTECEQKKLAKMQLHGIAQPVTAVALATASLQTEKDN
Outline: as §1

ERG = target: T4, ERG (Homo sapiens, UniProt P11308 1-479)
T4 sequence: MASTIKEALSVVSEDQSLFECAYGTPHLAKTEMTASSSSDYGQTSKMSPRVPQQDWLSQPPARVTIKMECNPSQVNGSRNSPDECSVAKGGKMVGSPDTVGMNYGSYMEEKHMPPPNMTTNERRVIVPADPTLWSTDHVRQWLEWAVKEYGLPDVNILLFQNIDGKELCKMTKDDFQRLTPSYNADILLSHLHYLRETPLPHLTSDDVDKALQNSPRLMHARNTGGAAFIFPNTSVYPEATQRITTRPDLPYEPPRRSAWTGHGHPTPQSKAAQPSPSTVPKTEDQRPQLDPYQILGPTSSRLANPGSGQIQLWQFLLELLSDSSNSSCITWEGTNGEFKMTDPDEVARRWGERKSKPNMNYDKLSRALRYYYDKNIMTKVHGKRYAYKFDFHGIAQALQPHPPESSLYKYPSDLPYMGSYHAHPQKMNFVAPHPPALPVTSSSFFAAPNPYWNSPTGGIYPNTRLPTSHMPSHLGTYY
Outline: as §1

ELF1 = ELF1 (Homo sapiens, UniProt P32519 1-619)
Outline: as §1

EHF = target: T5, EHF (Homo sapiens, UniProt Q9NZC4 1-300)
T5 sequence: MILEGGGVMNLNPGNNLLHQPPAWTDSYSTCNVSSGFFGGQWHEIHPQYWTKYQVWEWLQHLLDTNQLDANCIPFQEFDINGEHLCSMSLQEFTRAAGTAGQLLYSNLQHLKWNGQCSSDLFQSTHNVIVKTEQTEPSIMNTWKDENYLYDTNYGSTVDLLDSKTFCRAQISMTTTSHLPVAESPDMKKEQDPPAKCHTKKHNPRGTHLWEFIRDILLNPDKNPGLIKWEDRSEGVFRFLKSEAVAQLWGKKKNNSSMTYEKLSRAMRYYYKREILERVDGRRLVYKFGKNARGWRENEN
Outline: as §1

SPI1 = SPI1 (Homo sapiens, UniProt P17947 1-270)
Outline: as §1

SPIB = SPIB (Homo sapiens, UniProt Q01892 1-262)
Outline: as §1

FEV = target: T6, FEV (Homo sapiens, UniProt Q99581 1-238)
T6 sequence: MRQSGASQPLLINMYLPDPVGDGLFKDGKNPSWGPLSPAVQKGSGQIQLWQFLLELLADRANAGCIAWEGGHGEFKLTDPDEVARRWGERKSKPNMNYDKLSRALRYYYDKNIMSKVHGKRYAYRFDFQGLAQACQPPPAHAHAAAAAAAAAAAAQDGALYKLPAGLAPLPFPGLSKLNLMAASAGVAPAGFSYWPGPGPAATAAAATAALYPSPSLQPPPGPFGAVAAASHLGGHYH
Outline: as §1

ETV5 = ETV5 (Homo sapiens, UniProt P41161 1-510)
Outline: as §1

SPIC = target: T7, SPIC (Homo sapiens, UniProt Q8N5J4 1-248)
T7 sequence: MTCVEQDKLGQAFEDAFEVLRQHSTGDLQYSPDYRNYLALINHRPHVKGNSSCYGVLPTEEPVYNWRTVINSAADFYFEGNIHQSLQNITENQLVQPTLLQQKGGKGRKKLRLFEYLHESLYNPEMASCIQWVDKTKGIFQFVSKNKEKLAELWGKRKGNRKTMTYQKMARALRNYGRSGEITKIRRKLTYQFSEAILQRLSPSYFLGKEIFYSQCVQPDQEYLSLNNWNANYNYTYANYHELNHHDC
Outline: as §1

ELF4 = ELF4 (Homo sapiens, UniProt Q99607 1-663)
Outline: as §1

ELK4 = target: T8, ELK4 (Homo sapiens, UniProt P28324-2 1-405)
T8 sequence: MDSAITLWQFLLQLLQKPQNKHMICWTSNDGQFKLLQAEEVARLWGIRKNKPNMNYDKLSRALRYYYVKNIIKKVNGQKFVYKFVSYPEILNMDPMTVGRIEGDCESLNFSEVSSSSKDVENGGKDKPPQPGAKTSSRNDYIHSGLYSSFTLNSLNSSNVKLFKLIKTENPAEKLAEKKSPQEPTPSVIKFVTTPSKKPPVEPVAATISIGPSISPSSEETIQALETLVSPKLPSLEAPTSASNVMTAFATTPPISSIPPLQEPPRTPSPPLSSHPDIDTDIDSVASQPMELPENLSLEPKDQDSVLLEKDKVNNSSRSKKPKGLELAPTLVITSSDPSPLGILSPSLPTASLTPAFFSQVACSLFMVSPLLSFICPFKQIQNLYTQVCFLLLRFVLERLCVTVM
Outline: as §1

ETV2 = target: T9, ETV2 (Homo sapiens, UniProt O00321 1-342)
T9 sequence: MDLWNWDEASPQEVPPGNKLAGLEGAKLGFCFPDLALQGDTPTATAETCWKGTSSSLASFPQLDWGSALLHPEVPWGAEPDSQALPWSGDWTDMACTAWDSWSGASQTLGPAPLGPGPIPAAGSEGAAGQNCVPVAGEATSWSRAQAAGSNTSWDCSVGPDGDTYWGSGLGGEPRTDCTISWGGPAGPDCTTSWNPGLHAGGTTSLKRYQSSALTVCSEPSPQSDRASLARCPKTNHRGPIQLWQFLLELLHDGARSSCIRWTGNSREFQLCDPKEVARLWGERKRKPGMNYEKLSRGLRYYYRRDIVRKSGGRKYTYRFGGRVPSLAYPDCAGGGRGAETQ
Outline: as §1

ELF3 = target: T10, ELF3 (Homo sapiens, UniProt P78545 1-371)
T10 sequence: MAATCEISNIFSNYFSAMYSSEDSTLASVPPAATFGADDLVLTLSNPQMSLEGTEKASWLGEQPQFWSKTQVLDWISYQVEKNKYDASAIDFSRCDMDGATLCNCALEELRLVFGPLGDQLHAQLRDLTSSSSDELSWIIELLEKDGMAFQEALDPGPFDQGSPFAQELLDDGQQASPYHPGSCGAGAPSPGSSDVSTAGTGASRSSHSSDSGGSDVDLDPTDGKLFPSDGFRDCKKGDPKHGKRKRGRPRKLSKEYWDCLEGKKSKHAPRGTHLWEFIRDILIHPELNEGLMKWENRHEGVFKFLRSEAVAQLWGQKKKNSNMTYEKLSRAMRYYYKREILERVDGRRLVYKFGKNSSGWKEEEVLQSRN
Outline: as §1

ETV1 = ETV1 (Homo sapiens, UniProt P50549 1-477)
Outline: as §1

ELK3 = target: T11, ELK3 (Homo sapiens, UniProt P41970 1-407)
T11 sequence: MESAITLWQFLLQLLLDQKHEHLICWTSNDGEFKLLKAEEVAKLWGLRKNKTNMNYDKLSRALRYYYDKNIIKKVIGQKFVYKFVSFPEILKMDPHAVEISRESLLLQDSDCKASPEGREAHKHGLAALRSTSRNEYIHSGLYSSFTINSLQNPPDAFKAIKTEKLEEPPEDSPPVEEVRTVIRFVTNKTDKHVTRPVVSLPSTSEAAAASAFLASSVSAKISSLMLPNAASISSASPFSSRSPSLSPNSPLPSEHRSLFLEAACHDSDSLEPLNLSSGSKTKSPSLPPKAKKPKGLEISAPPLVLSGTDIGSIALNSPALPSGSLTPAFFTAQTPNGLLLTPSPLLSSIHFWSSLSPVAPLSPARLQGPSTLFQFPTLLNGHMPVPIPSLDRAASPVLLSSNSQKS
Outline: as §1

Chain of ETV1 (P50549 whole entry): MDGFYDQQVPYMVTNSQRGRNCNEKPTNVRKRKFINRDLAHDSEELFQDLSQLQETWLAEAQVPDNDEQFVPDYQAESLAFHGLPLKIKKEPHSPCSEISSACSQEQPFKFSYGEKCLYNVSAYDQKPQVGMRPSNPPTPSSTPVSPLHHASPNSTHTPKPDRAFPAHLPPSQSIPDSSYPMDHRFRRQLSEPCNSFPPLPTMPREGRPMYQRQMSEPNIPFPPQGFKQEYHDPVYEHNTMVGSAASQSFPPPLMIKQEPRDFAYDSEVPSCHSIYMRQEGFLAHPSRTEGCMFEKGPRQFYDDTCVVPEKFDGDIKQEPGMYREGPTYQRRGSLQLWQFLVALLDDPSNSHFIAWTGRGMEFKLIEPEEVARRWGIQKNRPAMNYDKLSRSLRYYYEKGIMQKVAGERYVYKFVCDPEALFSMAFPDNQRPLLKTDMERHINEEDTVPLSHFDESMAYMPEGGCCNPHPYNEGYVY
Chain of ETV5 (P41161 whole entry): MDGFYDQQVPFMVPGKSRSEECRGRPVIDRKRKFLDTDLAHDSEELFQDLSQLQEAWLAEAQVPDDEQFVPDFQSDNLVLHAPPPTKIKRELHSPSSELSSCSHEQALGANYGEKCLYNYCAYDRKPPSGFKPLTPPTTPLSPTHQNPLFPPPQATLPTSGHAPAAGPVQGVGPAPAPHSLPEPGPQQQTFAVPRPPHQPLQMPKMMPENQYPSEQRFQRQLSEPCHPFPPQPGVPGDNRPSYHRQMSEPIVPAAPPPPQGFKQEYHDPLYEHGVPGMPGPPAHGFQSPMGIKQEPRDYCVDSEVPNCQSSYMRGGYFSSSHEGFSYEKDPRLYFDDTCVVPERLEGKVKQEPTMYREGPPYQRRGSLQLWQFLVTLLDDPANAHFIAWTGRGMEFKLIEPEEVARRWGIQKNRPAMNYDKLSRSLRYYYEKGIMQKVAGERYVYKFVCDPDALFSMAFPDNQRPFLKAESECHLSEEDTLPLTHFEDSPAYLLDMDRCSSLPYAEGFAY
Chain of SPIB (Q01892 whole entry): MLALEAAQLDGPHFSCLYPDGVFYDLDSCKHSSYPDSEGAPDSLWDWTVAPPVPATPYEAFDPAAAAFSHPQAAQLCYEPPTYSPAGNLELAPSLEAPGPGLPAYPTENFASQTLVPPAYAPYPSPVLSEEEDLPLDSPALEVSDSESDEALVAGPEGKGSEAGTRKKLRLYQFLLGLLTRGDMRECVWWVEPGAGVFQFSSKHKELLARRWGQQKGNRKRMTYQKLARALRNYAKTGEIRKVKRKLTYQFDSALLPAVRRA
Chain of ELF1 (P32519 whole entry): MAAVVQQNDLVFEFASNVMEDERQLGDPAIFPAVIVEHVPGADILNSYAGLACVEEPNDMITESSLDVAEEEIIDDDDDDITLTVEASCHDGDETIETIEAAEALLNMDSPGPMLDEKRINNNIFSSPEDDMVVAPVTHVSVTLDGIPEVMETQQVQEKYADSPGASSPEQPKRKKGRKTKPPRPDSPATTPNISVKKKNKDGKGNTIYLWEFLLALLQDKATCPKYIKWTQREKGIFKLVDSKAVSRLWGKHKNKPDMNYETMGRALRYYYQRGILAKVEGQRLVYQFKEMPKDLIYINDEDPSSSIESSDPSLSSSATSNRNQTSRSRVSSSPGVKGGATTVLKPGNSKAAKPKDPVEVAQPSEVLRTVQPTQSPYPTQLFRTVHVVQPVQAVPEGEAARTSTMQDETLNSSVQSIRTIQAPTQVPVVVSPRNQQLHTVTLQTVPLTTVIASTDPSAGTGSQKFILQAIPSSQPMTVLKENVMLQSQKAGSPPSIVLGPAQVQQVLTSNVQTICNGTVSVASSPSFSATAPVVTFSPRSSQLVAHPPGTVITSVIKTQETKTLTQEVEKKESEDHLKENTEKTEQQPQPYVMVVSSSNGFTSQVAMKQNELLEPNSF
Chain of ELF4 (Q99607 whole entry): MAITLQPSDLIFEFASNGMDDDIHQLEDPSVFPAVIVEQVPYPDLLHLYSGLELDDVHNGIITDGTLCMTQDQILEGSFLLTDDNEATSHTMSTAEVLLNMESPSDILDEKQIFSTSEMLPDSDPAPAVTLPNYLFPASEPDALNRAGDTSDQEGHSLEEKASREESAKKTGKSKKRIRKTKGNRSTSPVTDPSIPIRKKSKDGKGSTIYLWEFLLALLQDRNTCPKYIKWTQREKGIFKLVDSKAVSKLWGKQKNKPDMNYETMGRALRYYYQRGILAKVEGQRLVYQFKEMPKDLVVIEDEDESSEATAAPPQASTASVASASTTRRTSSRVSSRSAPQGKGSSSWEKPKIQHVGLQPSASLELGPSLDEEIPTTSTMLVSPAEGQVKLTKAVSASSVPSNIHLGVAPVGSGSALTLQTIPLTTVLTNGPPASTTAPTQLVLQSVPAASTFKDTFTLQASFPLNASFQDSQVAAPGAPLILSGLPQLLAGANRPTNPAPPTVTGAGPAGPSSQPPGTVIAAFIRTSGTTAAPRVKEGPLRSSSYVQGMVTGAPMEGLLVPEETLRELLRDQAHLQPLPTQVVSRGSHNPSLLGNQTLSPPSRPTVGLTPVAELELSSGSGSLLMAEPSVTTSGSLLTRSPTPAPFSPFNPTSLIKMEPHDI

Row | Sequence | binding signal (FLI1) | binding signal (ELK1) | binding signal (GABPA) | binding signal (ERG) | binding signal (ELF1) | binding signal (EHF) | binding signal (SPI1) | binding signal (SPIB) | binding signal (FEV) | binding signal (ETV5) | binding signal (SPIC) | binding signal (ELF4) | binding signal (ELK4) | binding signal (ETV2) | binding signal (ELF3) | binding signal (ETV1) | binding signal (ELK3)
1 | AGTGTT | 1.05 fold enrichment (6-mer frequency, TF over GST control) | 1.16 fold enrichment (6-mer frequency, TF over GST control) | 1.14 fold enrichment (6-mer frequency, TF over GST control) | 1.15 fold enrichment (6-mer frequency, TF over GST control) | 1.08 fold enrichment (6-mer frequency, TF over GST control) | 1.02 fold enrichment (6-mer frequency, TF over GST control) | 1.32 fold enrichment (6-mer frequency, TF over GST control) | 1.15 fold enrichment (6-mer frequency, TF over GST control) | 1.02 fold enrichment (6-mer frequency, TF over GST control) | 1.06 fold enrichment (6-mer frequency, TF over GST control) | 1.18 fold enrichment (6-mer frequency, TF over GST control) | 1.05 fold enrichment (6-mer frequency, TF over GST control) | 1.08 fold enrichment (6-mer frequency, TF over GST control) | 1.07 fold enrichment (6-mer frequency, TF over GST control) | 1.26 fold enrichment (6-mer frequency, TF over GST control) | 1.06 fold enrichment (6-mer frequency, TF over GST control) | –
2 | TGCGGA | 1.35 fold enrichment (6-mer frequency, TF over GST control) | 1.27 fold enrichment (6-mer frequency, TF over GST control) | 1.2 fold enrichment (6-mer frequency, TF over GST control) | 1.37 fold enrichment (6-mer frequency, TF over GST control) | 1.32 fold enrichment (6-mer frequency, TF over GST control) | 1.37 fold enrichment (6-mer frequency, TF over GST control) | 1.85 fold enrichment (6-mer frequency, TF over GST control) | 1.29 fold enrichment (6-mer frequency, TF over GST control) | 1.19 fold enrichment (6-mer frequency, TF over GST control) | 1.47 fold enrichment (6-mer frequency, TF over GST control) | 1.44 fold enrichment (6-mer frequency, TF over GST control) | 1.24 fold enrichment (6-mer frequency, TF over GST control) | 1.13 fold enrichment (6-mer frequency, TF over GST control) | 1.37 fold enrichment (6-mer frequency, TF over GST control) | 1.74 fold enrichment (6-mer frequency, TF over GST control) | 1.37 fold enrichment (6-mer frequency, TF over GST control) | 1.23 fold enrichment (6-mer frequency, TF over GST control)
3 | CCCCAC | 1.19 fold enrichment (6-mer frequency, TF over GST control) | 1.24 fold enrichment (6-mer frequency, TF over GST control) | 1.19 fold enrichment (6-mer frequency, TF over GST control) | 1.2 fold enrichment (6-mer frequency, TF over GST control) | 1.24 fold enrichment (6-mer frequency, TF over GST control) | 1.34 fold enrichment (6-mer frequency, TF over GST control) | 1.22 fold enrichment (6-mer frequency, TF over GST control) | 1.25 fold enrichment (6-mer frequency, TF over GST control) | 1.29 fold enrichment (6-mer frequency, TF over GST control) | 1.18 fold enrichment (6-mer frequency, TF over GST control) | 1.33 fold enrichment (6-mer frequency, TF over GST control) | 1.28 fold enrichment (6-mer frequency, TF over GST control) | 1.36 fold enrichment (6-mer frequency, TF over GST control) | 1.2 fold enrichment (6-mer frequency, TF over GST control) | 1.25 fold enrichment (6-mer frequency, TF over GST control) | 1.11 fold enrichment (6-mer frequency, TF over GST control) | 1.34 fold enrichment (6-mer frequency, TF over GST control)
